Survival data for 57 compounds are collected here from PubChem BioAssay AID463173 (ICCB-Longwood Screening Facility, Harvard Medical School, 2010).

Structures are written as SMILES. Out of some 52,000 compounds screened, about 4,300 (8.3%) were called active. Rule as the data show it: active = survival mostly below about 52% (no sharp cut-off); inactive = mostly above about 56%. The list comes from a sample in which actives are over-represented; it also holds similar structures and randomly drawn compounds.

This test has as its system DeltatarO mutant. In words: growth inhibition of S. aureus wild type versus tarO mutant, primary screen, teichoic acid synthesis inhibitors, RN4220, OD600 (AID 463173). The conditions noted are these: OD600, 18 h, active compounds read low, screened at 18.75 µg/mL (by protocol).
With `CCn1ccc2cc(S(=O)(=O)N3CCC(C(=O)NCCc4ccccc4)CC3)ccc21`, the survival was 102% (inactive).

For the compound `CCC(C)c1ccc(NC(=O)C2CCCN(c3ncccn3)C2)cc1` (configuration not stated), the survival was 81% (inactive).

As for `COc1ccccc1NC(=O)c1ncn(-c2ccccc2)n1`, the survival is 115% (inactive).

In the case of `O=C(CCS(=O)(=O)c1nc(-c2cccs2)cc(C(F)(F)F)n1)Nc1cc(Br)ccc1O`, the survival was 15% (active).

Turning to `O=C(/C=C/c1ccc(F)cc1)Nc1nc2n(n1)C(c1ccc(Cl)cc1)C=C(c1ccccc1)N2` (configuration not stated), the survival is 33% (active).

Consider `Fc1ccc2c(c1)NC(c1ccncc1)=NC(c1cccs1)=N2`, for which the survival is 30% (active).

Take `COc1ccc(C2c3c(oc4ccc(F)cc4c3=O)C(=O)N2Cc2ccc3c(c2)OCO3)cc1` (configuration not stated): the survival is 59% (inactive).

As for `CCOC(=O)CCC(=O)Nc1nnc2n1CCS2`, the survival is 66% (inactive).

In the case of `O=C(NCCCN1CCN(c2ccccc2F)CC1)C1COc2ccccc2C1` (configuration not stated), the survival was 92% (inactive).

Take `CCOc1ccc(NCc2nc3ccccc3n2CCOc2ccc(C)cc2)cc1`: the survival was 1% (active).

Turning to `Cc1ccc2[nH]c(=O)c(CN(CC3COCCO3)C(=O)Nc3ccccc3F)cc2c1` (configuration not stated), the survival was 96% (inactive).

Turning to `Cc1nn(-c2ccc(N3CCOCC3)nn2)c(C)c1CCC(=O)NCc1ccc(Cl)cc1`, the survival is 107% (inactive).

On to `Cc1ccc(S(N)(=O)=O)cc1NC(=O)c1c(-c2c(Cl)cccc2Cl)noc1C`, for which the survival is 55% (active).

Regarding `CCOC(=O)c1c(C)oc2ncnc(Nc3ccc(OC)cc3OC)c12`, the survival was 97% (inactive).

For `CC(=O)N1CCc2c(sc3c2c(=O)n(CCc2ccccc2)c(=O)n3CC(=O)Nc2ccccc2F)C1`, the survival is 55% (inactive).

Regarding `COc1cc(CN(C(=O)c2cccc(Cl)c2)c2ccccn2)cc(OC)c1OC`, the survival was 82% (inactive).

Regarding `COc1cccc(-c2ccc3c(N)c(C(=O)c4ccc(Cl)cc4)sc3n2)c1`, the survival is 30% (active).

As for `CN(C)S(=O)(=O)N(CC(=O)NCCSCc1cccc(Cl)c1)c1ccccc1`, the survival is 57% (inactive).

As to `CCc1ccc(NC(=O)Cn2c(-c3cncs3)nc3ccccc32)cc1`, the survival is 59% (inactive).

As for `CCCCC(CC)CNC(=O)c1ccc2c(=O)n(Cc3ccc(OC)cc3)c(=O)[nH]c2c1` (configuration not stated), the survival was 84% (inactive).

In the case of `O=C(CN1C(=O)COc2ccc(S(=O)(=O)N3CCOCC3)cc21)Nc1ccc(F)c(Cl)c1`, the survival was 106% (inactive).

For `Cc1ccc(NC(=O)CCCn2c(=O)c3cccn3c3cccnc32)c(C)c1`, the survival is 87% (inactive).

Turning to `CCOC(=O)c1c(-c2ccc(OC)cc2)oc2ccc(OCc3ccc(C(=O)OC)cc3)cc12`, the survival was 48% (inactive).

As to `CCN1CCN(C(=O)c2ccc3c(c2)N(Cc2ccccc2)C(=O)c2ccccc2S3=O)CC1` (configuration not stated), the survival was 104% (inactive).

For `Cc1nn(-c2nc(-c3ccc(F)cc3)cc(C(F)(F)F)n2)c(C)c1Cl`, the survival was 5% (active).

As to `CCCN(CCC)C(=O)Cn1c(=O)n(CCCCCC(=O)NCc2ccccc2Cl)c(=O)c2sccc21`, the survival was 81% (inactive).

`COc1ccccc1Cc1nc2ccccc2nc1SCC(=O)N(C)c1ccc(F)cc1`: the survival was 83% (inactive).

In the case of `Cc1oc(CC(C)C)cc1C(=O)O`, the survival was 104% (inactive).

For `CCOc1ccc(C(=O)O)o1`, the survival is 94% (inactive).

Consider `CCC(C(=O)N1CCN(c2ccccn2)CC1)c1ccccc1` (configuration not stated), for which the survival was 75% (inactive).

For the compound `CC1CCCN(S(=O)(=O)c2ccc(NC(=O)c3nc(SC(C)C)ncc3Cl)cc2)C1` (configuration not stated), the survival is 44% (active).

Consider `CCN(CC)S(=O)(=O)c1nnc(NC(=O)COc2ccccc2F)s1`, for which the survival is 103% (inactive).

For `COc1ccc(S(=O)(=O)c2nnn(-c3ccc(C)c(Cl)c3)c2C)cc1`, the survival is 99% (inactive).

As to `CCC(Oc1ccc(F)cc1)C(=O)Nc1nc(-c2ccc(F)cc2)ns1` (configuration not stated), the survival is -2% (active).

Regarding `O=C1N/C(=N/N=C\c2ccco2)SC1Cc1cccc(C(F)(F)F)c1` (configuration not stated), the survival is 56% (inactive).

As to `CCc1nnc(NC(=O)c2ccc(S(=O)(=O)N3CCc4ccccc4C3)cc2)s1`, the survival is 83% (inactive).

For the compound `O=C(Nc1cccnc1)c1cc(-c2ccc(Cl)cc2)on1`, the survival was 61% (inactive).

Consider `Nc1nn(-c2ccccc2)nc1C(=O)OCc1c(F)cccc1Cl`, for which the survival is 28% (active).

For the compound `CCOc1ccccc1NC(=O)CN1C(=O)CC(c2ccc(C)c(C)c2)=Nc2ccccc21`, the survival is 74% (inactive).

Regarding `COc1c(C)cccc1C(=O)Nc1ccc(Cl)c(-c2nc3cc(C)ccc3o2)c1`, the survival was 6% (active).

For the compound `COc1cc(/C=C/c2nc(C#N)c(N3CCCCC3)o2)cc(OC)c1OC`, the survival is 89% (inactive).

As for `CN(C)c1ccc(CNC(=O)c2cccc(NC(=O)N3CCSc4ncccc43)c2)cc1`, the survival is 94% (inactive).

In the case of `CCC1CN(C(=O)N2CCC(C(=O)NCCN(CC)CC)CC2)c2cc(C)ccc2O1` (configuration not stated), the survival was 94% (inactive).

Take `CCCOc1ccc(Cn2c(=O)sc3ccccc32)cc1`: the survival is -1% (active).

`CCCn1c(=S)[nH]c2c1c(=O)[nH]c(=O)n2C`: the survival was 66% (inactive).

Regarding `COc1ccc(OC)c(CNC(=O)Cc2ccc(NC(=O)N3CCCCc4ccccc43)cc2)c1`, the survival was 99% (inactive).

For the compound `COc1ccc(C(=O)/C=C/c2cn(CC(O)CN(CC(C)C)CC(C)C)c3ccccc23)cc1` (configuration not stated), the survival is 58% (inactive).

For `Cc1cc(-n2c(SCC(=O)NCc3ccccc3)nc3ccsc3c2=O)ccc1Cl`, the survival was 87% (inactive).

Take `CCOCCc1nn2c(=O)cc(COC(=O)c3ccccc3NC(=O)c3cccs3)nc2s1`: the survival is 58% (inactive).

With `CCCCCCC1CC=C(C(=O)O)CC1` (configuration not stated), the survival was 76% (inactive).

On to `CCC(C)NC(=O)C1CCCN(S(=O)(=O)c2ccc(C)c(Cl)c2)C1` (configuration not stated), for which the survival was 94% (inactive).

With `CCOC(=O)N1CCC(NC(=O)c2ccc3c(c2)N(Cc2ccc(F)cc2)C(=O)c2ccccc2S3=O)CC1` (configuration not stated), the survival is 58% (inactive).

Take `Cc1ccc(-c2nc(CS(=O)(=O)CC(=O)NCCc3ccccc3)c(C)o2)cc1`: the survival was 100% (inactive).

`CCc1c(-c2ccccc2)nc2ccccc2c1C(=O)NCCc1ccccc1`: the survival is 70% (inactive).

As for `Cc1c(-c2cccc(NC(=O)C(C)(C)C)c2)nc2ncccn12`, the survival was 79% (inactive).

`Cc1ccc(Cl)cc1NC(=O)c1csnn1`: the survival is 78% (inactive).

As to `CC(=O)Nc1ccc(S(=O)(=O)N(Cc2ccccc2)Cc2ccccc2)cc1`, the survival was 54% (active).
